Here are results for 96 molecules from PubChem BioAssay AID2797 (The Scripps Research Institute Molecular Screening Center, 2010).

In all, about 320,000 compounds went through this assay and about 820 (0.26%) were called active.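 How the source made its calls: active means activation above the mean activation of all tested compounds plus 3 SD, per screening run (cut at about 20% in these data); inactive means the rest.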 Many of the other results were omitted from the sample, so actives are more common in it than they were.

The target in the experiment is Vasopressin V1a receptor (Homo sapiens) (UniProt P37288). Put plainly: agonists of human V1a receptor, primary screen, counter-screen for OXTR agonist project, fluorescence, CHO-V1R cells (AID 2797).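 Further: signal is peak over basal fluorescence ratio across a 100 second FLIPR read.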 The note with it: Fluo-8 calcium fluorescence, agonist mode, at 3 µM, hits give high values, 0% DMSO, 100% 3 nM vasopressin.
Chain of Vasopressin V1a receptor (Homo sapiens) (P37288 whole entry, looked up): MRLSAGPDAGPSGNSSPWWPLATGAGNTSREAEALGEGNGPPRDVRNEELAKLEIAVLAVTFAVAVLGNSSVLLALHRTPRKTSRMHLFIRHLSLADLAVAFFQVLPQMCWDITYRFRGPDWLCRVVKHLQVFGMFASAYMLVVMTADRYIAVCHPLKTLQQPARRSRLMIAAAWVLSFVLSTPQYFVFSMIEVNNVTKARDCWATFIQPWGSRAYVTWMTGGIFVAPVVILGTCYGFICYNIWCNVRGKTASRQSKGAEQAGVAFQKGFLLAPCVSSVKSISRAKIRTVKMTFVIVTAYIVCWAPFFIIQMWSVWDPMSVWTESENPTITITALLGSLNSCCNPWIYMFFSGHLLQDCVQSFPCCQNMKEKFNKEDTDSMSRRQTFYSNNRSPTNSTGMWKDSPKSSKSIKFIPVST
Take `COc1ccc(N2C(=O)c3cccc4cccc(c34)C2=O)nn1`: the activation was -0.33% (inactive).
For the molecule `O=C(O)/C=C/c1ccc(OCCCF)cc1`, the activation was 0.21% (inactive).
As to `N#CCN(C(=O)COC(=O)C1CC2CCCC(C1)C2=O)c1ccccc1` (stereo unspecified), the activation is -0.11% (inactive).
As to `COc1ccc(Cc2nnc(SCC(=O)N(c3ccccc3)C(C)C)n(N)c2=O)cc1`, the activation was -1.17% (inactive).
Regarding `CC(C)c1nc(SCC(=O)Nc2cccc(C(=O)O)c2)c2c3c(sc2n1)CCCC3`, the activation is 6.28% (inactive).
With `COCC1CCN(C(=O)CCc2nnc(C3(c4ccc(Cl)cc4)CCC3)o2)C1` (stereo unspecified), the activation was -0.39% (inactive).
The figure for `CCc1ccc(NC(=O)Cn2nnc(C(=O)NCc3ccc(OC)cc3)c2N)cc1` is 0.71% (inactive); for `Cc1cc(C(=O)CC#N)c(C)n1-c1c(C)n(C)n(-c2ccccc2)c1=O` it is 1.66% (inactive).
As to `Cc1ccc(OCCNC(=O)CNC(=O)c2ccc(C)c(C)c2)cc1`, the activation was -0.83% (inactive).
The figure for `Cc1cc(N2C(=O)C(O)=C(C(=O)c3ccc(C)o3)C2c2ccc(OCc3ccccc3)cc2)no1` (stereo unspecified) is 0.41% (inactive); for `COc1ccc(S(=O)(=O)N2CCOCC2)c(C)c1C` it is 0.14% (inactive); for `COc1cc(NC(=O)COC(=O)c2cc(S(=O)(=O)N3CCOCC3)ccc2F)cc(OC)c1` it is 1.44% (inactive).
For `CN(C)c1ccc(C=C2C(=O)OC3(CCCC3)OC2=O)cc1`, the activation was 2.02% (inactive).
On to `O=C(NNC(=O)c1ccccc1[N+](=O)[O-])Nc1ccccc1C(F)(F)F`, for which the activation was 0.06% (inactive).
As for `Cc1ccc(S(=O)(=O)NCCC(=O)NNC(=O)C2COc3ccccc3O2)cc1` (stereo unspecified), the activation was -0.1% (inactive).
As for `Cc1cccc(NC(=O)CN2CCCN(S(=O)(=O)c3ccc(Br)s3)CC2)c1`, the figure is 1.99% (inactive).
As to `Cc1cc(C)cc(OCC(=O)NC(C)c2ccccc2)c1` (stereo unspecified), the activation was -1.15% (inactive).
With `CC1CCN(c2c(NCc3ccc(C(=O)NCc4ccccc4)cc3)c(=O)c2=O)CC1`, the activation was 0.76% (inactive).
For the molecule `Cc1ccc(C(=O)Oc2ccc(C(=S)N3CCOCC3)cc2)cc1`, the activation is 1.56% (inactive).
With `c1ccc2c(c1)OCC(CNc1ncnc3nc[nH]c13)O2` (stereo unspecified), the activation is 102% (active).
Regarding `COc1cc(OC)c(N2CC(C(=O)Nc3cc(Cl)ccc3N3CCOCC3)CC2=O)cc1Cl` (stereo unspecified), the activation was 2.59% (inactive).
On to `CCOc1ccc(C2NC(=S)NC3=C2CCc2ccccc23)cc1` (stereo unspecified), for which the activation was 0.4% (inactive).
For the molecule `CC(Oc1ccc2ccccc2c1)C(=O)NNC(=S)NC(=O)c1ccco1` (stereo unspecified), the activation was 23% (active).
Turning to `COCCCNC(=S)NCCNc1nc2cc(C)c(C)cc2cc1C#N`, the activation was -0.33% (inactive).
As for `O=C(CCc1[nH]c2ccccc2c1Sc1ccccc1)N(CCO)CCO`, the activation was 0.05% (inactive).
As for `COc1ccc(C(=O)NNC(=S)NC(=O)c2ccccc2)cc1`, the figure is 60% (active); as for `NC(N)=Nc1nc2ccc(Br)cc2c(=O)[nH]1`, 0.39% (inactive).
For `CCC(C(=O)OCC(=O)Nc1ccc(C(=O)Nc2ccc(OC)cc2)cc1)c1ccccc1` (stereo unspecified), the activation is 6.96% (inactive).
As for `COc1cccc(C(=O)Nc2cc3c(cc2Br)OCCCO3)c1`, the figure is -1.23% (inactive); as for `COc1ccc(CCNC(=O)CSc2nc(-c3ccc(OC)c(OC)c3)ccc2C#N)cc1`, -0.68% (inactive).
For the molecule `Cc1onc(-c2ccccc2)c1C(=O)Nc1ccccc1C#N`, the activation was -1.51% (inactive).
Regarding `CCOC(=O)Cn1c(=O)oc2cc(S(=O)(=O)N(C)Cc3ccco3)ccc21`, the activation was 1.45% (inactive).
Consider `CC1CN(C(=O)c2ccccc2NS(=O)(=O)c2cccc([N+](=O)[O-])c2)CC(C)O1` (stereo unspecified), for which the activation is 1.41% (inactive).
With `Cc1ccc(NC(=O)CSc2nn3c(=O)c(C)nnc3s2)cc1Cl`, the activation is 0.31% (inactive).
Take `CC(C)(C)S(=O)(=O)c1ccccc1-c1noc(-c2ccccc2)c1C(N)=O`: the activation was 0.13% (inactive).
With `Cc1cccc(-c2nc3ccccc3c(=O)n2NC(=O)Cc2ccc(Cl)cc2)c1`, the activation is 4.01% (inactive).
Take `O=C(NCC(=O)N1CCC2(CC1)NCCc1[nH]cnc12)c1ccc(Br)cc1`: the activation was -0.07% (inactive).
With `CCOc1ccc2[nH]c3nc(SCC(=O)NC4CCCC4)nnc3c2c1`, the activation was 1.39% (inactive).
As for `COc1ccc2c(c1)C(=O)Nc1cc(Cl)ccc1N2`, the activation is 3.78% (inactive).
Consider `COc1ccc(OC)c(NC(=O)COC(=O)Cc2ccsc2)c1`, for which the activation is -0.12% (inactive).
In the case of `Fc1ccc(COc2ccc(-c3nnco3)cc2)cc1`, the activation was 0.56% (inactive).
On to `Cc1cccn2c(=O)c(/C=C(\C#N)C(N)=O)c(N3CCCCCC3)nc12`, for which the activation is -0.28% (inactive).
For the molecule `Cc1nn(C)cc1N1C(=O)c2cccc3c(N)ccc(c23)C1=O`, the activation was 66.8% (active).
The figure for `Cc1cc2nc3c(=O)n(Cc4ccccc4)c(=O)[nH]c3nc2cc1N` is 73.4% (active); for `CCC(C)(C)C1CCC(=NNC(=O)c2ccc(Br)o2)CC1` (stereo unspecified) it is 0.08% (inactive).
Regarding `COc1ccc(CCNc2cc(C)nc3c(-c4ccc(Cl)cc4)c(C)nn23)cc1OC`, the activation is -0.66% (inactive).
Take `COc1cccc2cc(C(N)=O)/c(=N\NC(=O)c3ccccc3)oc12`: the activation was 1.9% (inactive).
For `COCCCNC(=S)NC(=O)c1ccccc1`, the activation was 1.26% (inactive).
As to `CCOC(=O)N1CCC(O)(c2cc(C)c(C)cc2C)CC1`, the activation was 0.01% (inactive).
As for `Cc1nc2scc(-c3cccs3)c2c(=O)n1N`, the figure is -0.59% (inactive); as for `Cc1nn(C)cc1C(=O)c1ccccc1`, 0.77% (inactive); as for `CC(=O)Nc1cccc(NC(=O)CSc2nccn2Cc2ccc(F)cc2)c1`, 3.25% (inactive).
The figure for `COc1ccc(C(=O)NC(=S)NNC(=O)CCc2ccccc2)cc1` is 37.5% (active).
Consider `CCc1noc(C)c1C(=O)NNC(=O)c1ccc(F)cc1`, for which the activation is 0.87% (inactive).
With `CN(C(=O)CN(CCO)CC(=O)N(C)C(C)(C)Cc1ccccc1)C(C)(C)Cc1ccccc1`, the activation was 53.5% (active).
As for `CN(C(=O)COC(=O)c1ccc(Br)o1)c1c(N)n(Cc2ccccc2)c(=O)[nH]c1=O`, the figure is -0.45% (inactive).
Take `O=C1CCCN2N=C(SCC(=O)Nc3ccc(Br)cc3)SC2=N1`: the activation is 8.83% (inactive).
Take `COc1ccc(C(=O)NC(=S)NC2CCCCC2)cc1`: the activation was -0.74% (inactive).
The figure for `C=CCOc1cccc(C2C(C(=O)c3ccc(C)o3)=C(O)C(=O)N2CCCn2ccnc2)c1` (stereo unspecified) is -0.49% (inactive); for `CC1(C)S[C@@H]2[C@H](NC(=O)COc3ccccc3)C(=O)N2C1C(=O)OCc1ccccc1` (stereo partly specified) it is 1.45% (inactive); for `O=C(OCCN=C1NS(=O)(=O)c2ccccc21)c1cccc([N+](=O)[O-])c1` it is 3.94% (inactive).
On to `CC(=O)Nc1ccccc1Sc1ccc2c3c(cccc13)C(=O)N(c1ccc(C)cc1)C2=O`, for which the activation was 0.04% (inactive).
In the case of `COc1ccc(C(=O)C2CCCN(Cc3cccn3-c3ccccn3)C2)c(C)c1` (stereo unspecified), the activation is 8% (inactive).
As for `COc1ccccc1NC(=O)/C=C/C(N)=O`, the figure is 0.73% (inactive); as for `O=c1c2cc(Br)ccc2nc(-c2cccc(Cl)c2)n1O`, 39% (active).
For the molecule `O=C(CCCN=C1NS(=O)(=O)c2ccccc21)OCC(=O)c1ccc(F)c(F)c1`, the activation is 22.6% (active).
With `CN1/C(=C\C=C2\N=C(c3ccc(F)cc3)OC2=O)C(C)(C)c2ccccc21`, the activation was 2.99% (inactive).
As for `CCCC(C)C(=O)Nc1ccc(NC(C)=O)cc1` (stereo unspecified), the activation was 1.31% (inactive).
In the case of `Cc1nc(C(=O)Nc2ccc(Cl)cc2)sc1C1(C)CC(c2ccccc2)=NO1` (stereo unspecified), the activation is 1.86% (inactive).
Turning to `O=C(N/N=C/c1cc([N+](=O)[O-])ccc1O)/C(=C\c1cccs1)NC(=O)c1ccccc1`, the activation is 0.52% (inactive).
Turning to `CCN(CC)C(=O)N(CC)Cc1ccccc1`, the activation was 0.23% (inactive).
As for `Cc1cc(C)c(/C=C2\C(=O)Nc3ccccc32)[nH]1`, the figure is 23.6% (active); as for `Fc1ccc(NC(=S)N2CCc3[nH]c4ccccc4c3C2)cc1`, 4.06% (inactive); as for `O=C(Nc1ccc2c(c1)OCCO2)c1cnccn1`, -0.23% (inactive).
As for `CCN(CC)c1ccc(/C=N/NC(=O)c2cnccn2)c(O)c1`, the activation was 20.8% (active).
Turning to `CCOC(=O)Cc1c(C)nc2c(C#N)c(C)nn2c1C`, the activation was -0.1% (inactive).
Regarding `Cc1noc(C)c1NC(=O)Nc1cccc2c1O[C@H](CN(C)C(=O)Nc1ccccc1)[C@@H](C)CN([C@H](C)CO)C2=O`, the activation was 0.98% (inactive).
Consider `Cc1cc(C)nc(SC(C)C(=O)N/N=C/c2cccs2)n1` (stereo unspecified), for which the activation was 0.12% (inactive).
Consider `CC(C)=CCCC(C)CN1CCC(n2nccc2NC(=O)c2ccccc2)CC1` (stereo unspecified), for which the activation is 0.01% (inactive).
Consider `CCN(CC)c1ccc2cc(C(N)=O)/c(=N\NC(=O)c3ccncc3)oc2c1`, for which the activation was 27.3% (active).
Take `NS(=O)(=O)c1ccc(NC(=O)COC(=O)C2(c3ccc(F)cc3)CCCC2)cc1`: the activation is 10.2% (inactive).
As for `O=C(NCCc1nnc2ccc(SCC(=O)N3CCOCC3)nn12)c1ccccc1`, the figure is -0.68% (inactive).
With `CCCc1nc2c(c(=O)c3ccccc3n2C)c(=O)n1C1CCCCCC1`, the activation was 86.8% (active).
For `Cc1onc(-c2c(Cl)cccc2Cl)c1C(=O)NNC(=O)c1c(-c2c(Cl)cccc2Cl)noc1C`, the activation is 0.81% (inactive).
As for `Cc1ccc(CNC(=O)c2ccc3c(c2)S(=O)(=O)c2ccccc2C3=O)cc1`, the activation is -0.95% (inactive).
Take `Cc1ccccc1N/C(SCc1ccc(Cl)cc1)=C(/C#N)C(N)=O`: the activation was -0.5% (inactive).
Consider `Cc1cccc(C(=O)OC(C)CN2CCCC2)c1` (stereo unspecified), for which the activation was -0.62% (inactive).
As for `O=C(c1ccccc1)c1ccc(OCC(O)CN2CCCC2)cc1` (stereo unspecified), the activation is 22.4% (active).
As for `CC1CCN(CC(O)COc2ccc(C(=O)c3ccccc3)cc2)CC1` (stereo unspecified), the activation is 1.88% (inactive).
Take `CCOc1ccc(NC(=O)CSc2nncn2C)cc1`: the activation is 0.81% (inactive).
The figure for `CCOC(=O)C1=C(NC(=S)NC(=O)c2ccccc2)c2ccccc2CC1(C)C` is 29.8% (active); for `CCC(C)NC(=O)N[C@@H](CCSC)C(=O)O` (stereo partly specified) it is 0.54% (inactive).
Consider `CCOC(=O)c1c(S(=O)(=O)Nc2ccc(CN3CCC(C)CC3)cc2)c(C)n(C)c1C`, for which the activation is 0.65% (inactive).
As for `OCCN(Cc1ccccc1)Cc1ccc(Cl)cc1`, the figure is 0.58% (inactive); as for `CCCCC(=O)NNC(=S)NC(=O)C(c1ccccc1)c1ccccc1`, 73.7% (active).
As for `Cc1cccc(CN2CCC(CNC(=O)Nc3ccc(F)c(Cl)c3)CC2)c1`, the activation is 26.4% (active).
